Compound activity as filed in PubChem.
A selection: hits, their analogues and other compounds. The true share with any hit is near 3%.
Tau FP inhib = inhibitors of human tau fibril formation. K18 P301L tau heparin fibrillization, Alexa594 FP, 6 h. Potency, µM (top dose mostly 57.7 µM), for the others: top-dose activity, negative = inhibition, usual class: inhibitors. 280,000 tested, 0.39% active; further: potency means the concentration at half of the fitted maximal effect; nearly all actives have a fitted effect of over 55% in size
Target sequence (P10636 561-689 P618L limits assumed): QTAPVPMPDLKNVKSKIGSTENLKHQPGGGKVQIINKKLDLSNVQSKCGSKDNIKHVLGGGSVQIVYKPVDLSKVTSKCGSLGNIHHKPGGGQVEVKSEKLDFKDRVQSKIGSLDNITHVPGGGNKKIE
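Read-out: fluorescence polarization of Alexa 594-labeled tau (0.24 uM), 555 nm excitation, 632 nm emission. Mixtures held 15 uM unlabeled K18 P301L, compound and 20 uM heparin, pH 7 acetate buffer, incubated 6 hr at 37 C.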
Tau fluor counter = counter-screen for tau fibril formation inhibitors. tau K18 P301L Alexa594 fluorescence, heparin fibrillization. Potency, µM (doses to about 57.7 µM), without a hit: at the highest dose activity change, negative = decrease. 280,000 tested, 0.93% active. AID 1463; further: potency means the concentration at half of the fitted maximal effect; nearly all actives have a fitted effect of over 55% in size
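Human K18 P301L tau (15 uM unlabeled plus 0.24 uM Alexa 594-labeled, final) in 100 mM sodium acetate pH 7 was mixed with compound and 20 uM heparin and incubated 6 hr at 37 C.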
Coupling enz = inhibits coupling enzyme system, counter-screen for aldolase hits | AID 2472 | 290,000 tested, 0.67% active | activity change, negative = inhibition, % at 58.2 µM, hits read low | coupling enzyme system counterscreen, AmpLite Red fluorescence; in the data active means activity change below about -30%
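Counterscreen of the coupled detection system alone, without aldolase: glyceraldehyde-3-phosphate coupling enzymes plus AmpLite Red readout. Compounds at 57.5 uM final, 10 min RT preincubation, 20 min RT reaction, fluorescence 525/598 nm.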
KDM4E inh = blocks human JMJD2E demethylase activity; JMJD2E catalytic domain, FDH-coupled NADH fluorescence (FDH is formaldehyde dehydrogenase); B2RXH2; Potency, µM (series often up to 57.1 µM), for inactives: at the top dose activity change, negative = inhibition, usual class: inhibitors; 230,000 tested, 1.6% active; active means well fitted inhibition curve with a large enough effect, not every such curve was filed as active; inconclusive means small, poorly fitted or top-dose-only effect, or another doubt; inactive means no such curve, though single readings can be large or run the other way;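 further: potency means the concentration at half of the fitted maximal effect; 0% = wells with enzyme and -100% = buffer wells without enzyme; nearly all actives have a fitted effect of over 50% in size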
Target sequence (B2RXH2 1-337 limits assumed): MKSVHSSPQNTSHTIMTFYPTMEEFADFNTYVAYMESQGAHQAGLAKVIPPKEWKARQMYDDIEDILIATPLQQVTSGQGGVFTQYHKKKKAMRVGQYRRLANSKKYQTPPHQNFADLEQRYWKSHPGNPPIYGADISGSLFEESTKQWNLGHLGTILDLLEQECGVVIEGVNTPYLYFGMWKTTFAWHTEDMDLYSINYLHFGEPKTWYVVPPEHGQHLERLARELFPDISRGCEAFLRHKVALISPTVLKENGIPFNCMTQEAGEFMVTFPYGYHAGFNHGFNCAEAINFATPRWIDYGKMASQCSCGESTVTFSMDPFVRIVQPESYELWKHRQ
Tau fibril ThT = blocks human tau fibril formation measured by thioflavin T | AID 1460 | Potency, µM (top dose mostly 57.4 µM), without a hit: at the highest dose activity, negative = inhibition, most hits filed as inhibitors | P10636 | recombinant tau K18 P301L, heparin-induced fibrillization, ThT fluorescence | 270,000 tested, 2.1% active; further: potency means the concentration at half of the fitted maximal effect; nearly all actives have a fitted effect of over 55% in size
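Fibril formation assay: tau K18 P301L at 15 uM with trace Alexa 594 label, heparin inducer 20 uM, pH 7 sodium acetate buffer, 37 C for 6 hr; endpoint ThT signal.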
* hit, by the source's call; ? = inconclusive; / = no result shown; [ ] = another dose, or the depositor's remark. Unless noted, the call rests on the fitted dose curve; in most records, active means well fitted curve in the direction sought with a large enough effect; inconclusive means small, poorly fitted or top-dose-only effect, or another doubt; inactive means no such curve, though single readings can be large; an effect the other way counts as inactive or inconclusive. Unless noted, on the % scale 0 is the no-effect control and ±100 the full control effect.

SMILES	Tau FP inhib	Tau fluor counter	Coupling enz	KDM4E inh	Tau fibril ThT
Cn1c(=O)cc2c3c(c(N4CCCCC4)ccc31)C(=O)c1ccccc1-2	?	13µM*[quencher]	-6	-1%	11µM*
COC(=O)C1=C(CSc2nc3c(cc2C#N)CN(C)CC3)OC(N)=C(C#N)C1c1ccccc1F (configuration not stated)	?	?	-17	?	18µM*
CC(C)=NOCc1ccc(-c2cn([C@@H]3COC[C@@H]3O)nn2)cc1	-13%[11.6 µM]	-2%[11.6 µM]	-5	/	1%[11.5 µM]
Fc1ccc(NC(=S)Nc2cccc3cnccc23)cc1	?	?	-51*	-14%	7.9µM*
CCOc1ccccc1NC(=O)CCc1c(C)nc2c(c(C)nn2-c2ccccc2)c1C	-1%	-9%	/	/	-4%
Fc1cccc(Nc2ncnc3c2cnn3-c2ccccc2)c1	25µM*	?	-10	?	?
CC(/C=N/N1CCN(c2ccc(C)cc2)CC1)=C\c1ccccc1	?	-8%	1	-1%	?
COC(=O)c1ccc2c(c1)C(C)(C)C(/C=C/c1ccc(O)cc1)=[N+]2C	?	?	-2	43%	13µM*
CCCCn1c(NS(=O)(=O)c2ccccc2)c(S(=O)(=O)c2ccc(C)cc2)c2nc3ccccc3nc21	-4%	-8%	-32*	?	?
O=C(O)C1Nc2c(O)cccc2C2C=CCC12 (configuration not stated)	?	?	-6	18µM*	13µM*
CCOC(=O)c1c(N)sc(C(N)=O)c1C	-3%	1%	6	5%	-8%
Cn1c(=O)c2c(nc(SCC(=O)Nc3ccccc3F)n2Cc2ccccc2F)n(C)c1=O	-13%	-27%	/	/	6%
O=c1c(Cc2ccccc2)c(O)c2cccc3c4c(n1c23)CCCC4	-1%	?	15	?	/
CCOC(=O)c1sc(/N=C/c2c(O)ccc3ccccc23)cc1C	-4%	-22%	-34*	-22%	?
COc1ccc(C(c2c(C)n(C)n(-c3ccccc3)c2=O)c2c(C)n(C)n(-c3ccccc3)c2=O)cc1O	-1%	13%	1	-6%	14%
CCCC(=O)N1c2nc(-c3ccco3)nn2C2(CCCCC2)[C@@H]2CCCC[C@@H]21	-1%	-4%	/	/	-9%
Cc1oc2c(c1C(=O)O)C(=O)c1ccccc1C2=O	-9%	-6%	-29	9%	?
S=C(Nc1cccnc1)Nc1cccc2cnccc12	?	-19%	-37*	14µM*	13µM*
NNc1nc2c(F)cccc2s1	?	18µM*[quencher]	2	-12%	16µM*
CN(C)c1ccc(N/C=C/C(=O)c2ccco2)cc1	?	?	-35*	6%	2µM*
CCN1CCN(Cc2ccc(NC(=O)c3cc(NC(=O)c4cncc(-c5ccc(C#N)cc5)c4)cc(OC)c3)cc2C(F)(F)F)CC1	8.9µM*	?	8	?	-1%
COc1cc2c3nnc(-c4ccc(F)cc4)c-3cn(Cc3ccccc3F)c2cc1OC	?	?	0	?	?
CCC1(c2ccc(O)cc2)NC(=O)N(C)C1=O (configuration not stated)	/	/	-1	/	/
COc1ccccc1C1NC=C([N+](=O)[O-])C=C1[N+](=O)[O-] (configuration not stated)	?	?	-17	4%	11µM*
Oc1ccc(-c2nc(-c3ccccc3)c(-c3ccc(Br)cc3)[nH]2)cc1	?	8.9µM*[quencher]	/	/	28µM*
SMILES	Tau FP inhib	Tau fluor counter	Coupling enz	KDM4E inh	Tau fibril ThT
Cc1cc(C(=O)N/N=C/C=C/c2ccc([N+](=O)[O-])cc2)n[nH]1	0%	-18%	2	-7%	1.8µM*
C=CS(=O)(=O)c1ccc(Oc2ccc(S(=O)(=O)C=C)cc2)cc1	?	-20%	1	3%	2µM*
Cc1c(N2C(=O)/C(=C\c3ccccc3O)SC2=S)c(=O)n(-c2ccccc2)n1C	?	-26%	-3	1%	32µM*
CC(=O)N1CCN(c2csc3ccc(Br)cc3c2=O)CC1	4%	-22%	/	/	?
CCOC(=O)C1=C(CSc2nc3c(cc2C#N)CN(C)CC3)OC(N)=C(C#N)C1c1ccc(F)cc1 (configuration not stated)	?	?	-8	?	16µM*
Cc1ncc(CCl)c2c1OC(C)(C)OC2	-2%	-9%	-38*	-5%	-7%
O=S(=O)(Oc1ccccc1/C=N/n1cnnc1)c1ccccc1	-3%	-1%	-49*	0%	-5%
C/C(=N\Nc1ccc([N+](=O)[O-])cc1)c1cc2ccccc2o1	-11%	8.9µM*[quencher]	-1	5%	2.8µM*
COc1c(O)cc2c(c1O)[C@@H]1O[C@H](CO)[C@@H](O)[C@H](O)[C@H]1OC2=O	/	/	-1	/	/
COc1ccc(CCn2c(N)c(C(=O)NCc3ccco3)c3nc4ccccc4nc32)cc1	?	?	-6	?	?
Cc1ccc(Nc2nnc(-c3ccc(C)c(S(=O)(=O)N4CCN(C)CC4)c3)c3ccccc23)c(C)c1	-6%	-14%	/	/	-24%
COc1cccc(NC(=O)Nc2cc(NC(=O)Nc3cccc(OC)c3)c(C)nc2C)c1	22µM*	11µM*[quencher]	1	6%	9%
Cc1ccc(OCC(=O)NNc2c3ccccc3nc3ccccc23)cc1	8%	14µM*[quencher]	0	?	13µM*
CCOC(=O)c1c(NC(=O)C(C)Sc2cn(CCNC(=O)c3c(F)cccc3F)c3ccccc23)sc2c1CCC2 (configuration not stated)	-5%	-23%	/	/	-11%
CCCC(=O)NCCc1c2n(c3ccc(OC)cc13)Cc1ccccc1-2	11%	-26%	/	?	?
CCN(CC)CCNc1cc(C)nc2c1C(=O)C(=O)C=C2N1CCCCC1	?	-27%	-64*	?	8.9µM*
C/C=C/c1ccc(OCC(=O)O)c(OC)c1	-3%	-2%	-16	-8%	-8%
CCCc1cc2c(c(=O)o1)C(O)C1OC1C2=O (configuration not stated)	6%[11.6 µM]	?	6	/	?
Cc1ccc(S(=O)(=O)c2ccccc2)cc1S	?	-17%	1	4%	28µM*
Cc1noc(C)c1-c1ccc2ncnc(NCc3ccc(Br)cc3)c2c1	/	/	0	/	/
